The text below walks through data of PubChem BioAssay.

In assay [1] the test system is Wnt5a (protein binding on small-molecule microarray). Nature of the assay: Wnt5a binders on small-molecule microarray, primary screen, biophysical, 635/667 nm fluorescence (AID 1142).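 Further: fluorescence read at 667 nm with signal to noise per printed feature.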 Conditions: 635 nm fluorescence, higher = more signal.
Assay [2] in a line: cell viability in Huh7 cells, primary screen, cytotoxicity control for HCV replication inhibitor project, CellTiter-Glo luminescence, basal, 48 h (AID 1143).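 Further: Huh7 hepatoma cells carrying a hepatitis C replication reporter with no stimulus; test concentration not given here.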 The conditions noted are these: Huh7 HCV replicon, higher = more signal, called active from +8 up or from −8 down. A general note: Cellular ATP, detected with luciferase, serves as a proxy for viable cell number.
Assay [3] can be described thus: P. aeruginosa biofilm formation inhibitors, primary screen, PAO1 strain, BacTiter-Glo luminescence, LB-PBS (AID 1144). Conditions: 12 h, higher = more signal.
Assay [4] can be described thus: CREB reporter modulators without forskolin, primary screen, cell-based, PC12, CRE-LacZ reporter, unstimulated (AID 1145). The conditions noted are these: no forskolin, luminescence, 4.5 h, higher = more signal, called active from +8 up or from −8 down.
Assay [5] in a line: CREB reporter modulators under forskolin, primary screen, cell-based, PC12, CRE-LacZ reporter, forskolin-stimulated (AID 1146).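 Further: PC12 cells with 6xCRE LacZ reporter stimulated by forskolin 10 µM; beta-galactosidase reporter signal reflecting CREB driven transcription.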 The conditions noted are these: luminescence, 4.5 h, higher = more signal, called active from +8 up or from −8 down.
In assay [6] the target is Streptavidin (Streptomyces avidinii) (UniProt P22629). In words: streptavidin binders on small-molecule microarray, primary screen, artefact control for SMM compound annotation, biophysical, 635/667 nm fluorescence (AID 1147).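 Further: signal reflects streptavidin binding to arrayed compounds as a control protein.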 Conditions: streptavidin binding, higher = more signal.
Assay [7] is described as follows: small-molecule binders of probe aInhba, primary screen, biochemical, small-molecule microarray, 635/667 nm fluorescence (AID 1148).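 Further: score merges 667nm spot fluorescence with signal-to-noise for antibody binding to printed compounds.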 The conditions noted are these: higher = more signal.
Assay [8] addresses Torsin-1A (Homo sapiens) (UniProt O14656). In words: torsin A binders from cell lysate, primary screen, small-molecule microarray, wild-type, 635/667 nm (AID 1149). Conditions: COS7 hTOR1A-WT lysate, 635 nm fluorescence, higher = more signal.
Assay [9] has the same target. Nature of the assay: small-molecule binders of mutant TOR1A in lysate, primary screen, cell lysate, small-molecule microarray, COS7 lysate, 635/667 nm fluorescence (AID 1150).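 Further: score pools 667 nm emission and signal to noise measuring lysate protein binding.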 The conditions noted are these: COS7 hTOR1A mutant lysate, 635 nm fluorescence, higher = more signal.
Assay [10] concerns Sonic hedgehog protein (Shh). Nature of the assay: small-molecule binders of Shh protein, primary screen, biochemical, small-molecule microarray, 635/667 nm fluorescence (AID 1151).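 Further: Shh protein binding to compounds spotted on small-molecule microarray slides; score combines spot fluorescence intensity with signal-to-noise across triplicate slides.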 Conditions: small-molecule microarray binding, 635 nm fluorescence; higher = more signal.
Assay [11] is described as follows: E. coli DRC41 culture turbidity changes, primary screen, E. coli filamentation inducer project, strain DRC41, OD650, 48 h (AID 1152).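 Further: E. coli MC1000 strain DRC41 lacking acrAB efflux pump and sulA.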 The conditions noted are these: E. coli DRC41 (acrAB sulA), higher = more signal, called active from +8 up or from −8 down.
A short description of assay [12]: small-molecule binders of probe aLefty1, primary screen, biochemical, small-molecule microarray, 635/667 nm fluorescence (AID 1153).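 Further: score merges spot fluorescence with signal-to-noise ratio from the scanned slide images.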 The conditions noted are these: higher = more signal.
Assay [13] is described as follows: PSAC antagonists in infected red cells, primary screen, cell-based, P. falciparum Indochina, OD700, 1 h (AID 1154). Conditions: P. falciparum Indochina infected RBC osmotic lysis, higher = more signal, called active from +8 up or from −8 down.
The nature of assay [14]: PSAC antagonists in infected red cells, primary screen, cell-based, P. falciparum Indochina, OD700, 2 h (AID 1155).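 Further: lysis reports solute entry through the parasite surface anion channel PSAC; channel blockers reduce lysis of infected cells.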 The conditions noted are these: P. falciparum Indochina infected erythrocytes, osmotic lysis OD700; higher = more signal, called active from +8 up or from −8 down.
Assay [15] can be described thus: osmotic lysis modulators in infected erythrocytes, primary screen, PSAC antagonist project, cell-based, P. falciparum Indochina, OD700, 3 h (AID 1156). Conditions: higher = more signal, called active from +8 up or from −8 down.
Assay [16] can be described thus: PSAC antagonists in infected red cells, primary screen, cell-based, P. falciparum Indochina, OD700, 18 h (AID 1157). Conditions: P. falciparum Indochina infected erythrocytes, osmotic lysis OD700, 18 h; higher = more signal, called active from +8 up or from −8 down.
Assay [17] can be described thus: modulators of S6 phosphorylation in cells, primary screen, cell-based, A549, cytoblot, luminescence, serum-stimulated (AID 1158).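 Further: serum-stimulated A549 lung adenocarcinoma cells; signal is phosphorylated S6 detected by cytoblot immunostaining with HRP secondary.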 Conditions: A549 phospho-S6 cytoblot, 5 h, higher = more signal.
Assay [18] has as its target NADPH oxidase 2 (Homo sapiens) (UniProt P04839). In words: NOX2-dependent H2O2 signal modulators, primary screen, NOX inhibitor project, cell-based, HEK293-NOX2, PMA-stimulated, Amplex Red fluorescence (AID 1159). Further: test concentration not given here. Conditions: 45 min, higher = more signal, called active from +8 up or from −8 down.
The target of assay [19] is NADPH oxidase 4 (Homo sapiens) (UniProt Q9NPH5). In words: NOX4-dependent H2O2 signal modulators, primary screen, NOX inhibitor project, cell-based, HEK293-NOX4, tetracycline-induced, Amplex Red fluorescence (AID 1160). Conditions: 45 min, higher = more signal, called active from +8 up or from −8 down.
The target in assay [20] is NADPH oxidase 5 (Homo sapiens) (UniProt Q96PH1). Nature of the assay: NOX5-dependent H2O2 signal modulators, primary screen, NOX inhibitor project, cell-based, HEK293-NOX5, Amplex Red fluorescence (AID 1161). The conditions noted are these: HEK293-NOX5, ionomycin, 45 min, higher = more signal.

SMILES strings stand for the structures. Activity calls are given as the source filed them. Unless noted, how the calls were made is not given here.

Sequence of NADPH oxidase 2 (Homo sapiens) (P04839 whole entry, looked up): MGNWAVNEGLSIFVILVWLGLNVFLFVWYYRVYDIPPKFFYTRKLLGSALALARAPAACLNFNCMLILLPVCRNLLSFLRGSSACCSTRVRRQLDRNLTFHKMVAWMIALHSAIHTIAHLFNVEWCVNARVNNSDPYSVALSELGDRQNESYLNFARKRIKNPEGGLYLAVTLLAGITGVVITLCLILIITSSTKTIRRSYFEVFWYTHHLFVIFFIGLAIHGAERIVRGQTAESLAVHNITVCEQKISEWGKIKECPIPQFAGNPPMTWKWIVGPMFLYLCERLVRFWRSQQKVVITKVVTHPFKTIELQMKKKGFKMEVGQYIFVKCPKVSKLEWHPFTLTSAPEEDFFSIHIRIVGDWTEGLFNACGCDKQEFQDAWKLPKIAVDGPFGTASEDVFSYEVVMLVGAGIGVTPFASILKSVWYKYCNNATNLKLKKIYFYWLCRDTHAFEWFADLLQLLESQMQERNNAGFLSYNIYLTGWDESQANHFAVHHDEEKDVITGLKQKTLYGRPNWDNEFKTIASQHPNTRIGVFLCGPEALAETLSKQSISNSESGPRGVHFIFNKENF
Sequence of Torsin-1A (Homo sapiens) (O14656 whole entry, looked up): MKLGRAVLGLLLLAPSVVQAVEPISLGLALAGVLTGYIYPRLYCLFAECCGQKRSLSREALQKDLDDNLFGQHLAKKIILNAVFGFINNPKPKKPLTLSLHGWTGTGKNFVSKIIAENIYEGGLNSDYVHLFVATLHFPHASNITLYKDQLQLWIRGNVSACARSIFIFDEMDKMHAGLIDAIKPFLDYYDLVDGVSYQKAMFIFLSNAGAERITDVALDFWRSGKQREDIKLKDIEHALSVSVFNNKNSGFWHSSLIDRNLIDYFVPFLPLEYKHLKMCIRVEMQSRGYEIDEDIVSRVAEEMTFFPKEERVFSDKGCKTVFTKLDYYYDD
Sequence of Streptavidin (Streptomyces avidinii) (P22629 whole entry, looked up): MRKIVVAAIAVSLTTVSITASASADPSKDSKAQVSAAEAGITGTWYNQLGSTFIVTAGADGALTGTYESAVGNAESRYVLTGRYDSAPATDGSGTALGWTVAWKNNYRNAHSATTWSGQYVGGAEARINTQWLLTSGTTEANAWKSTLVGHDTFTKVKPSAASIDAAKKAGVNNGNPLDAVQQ
Sequence of NADPH oxidase 5 (Homo sapiens) (Q96PH1 whole entry, looked up): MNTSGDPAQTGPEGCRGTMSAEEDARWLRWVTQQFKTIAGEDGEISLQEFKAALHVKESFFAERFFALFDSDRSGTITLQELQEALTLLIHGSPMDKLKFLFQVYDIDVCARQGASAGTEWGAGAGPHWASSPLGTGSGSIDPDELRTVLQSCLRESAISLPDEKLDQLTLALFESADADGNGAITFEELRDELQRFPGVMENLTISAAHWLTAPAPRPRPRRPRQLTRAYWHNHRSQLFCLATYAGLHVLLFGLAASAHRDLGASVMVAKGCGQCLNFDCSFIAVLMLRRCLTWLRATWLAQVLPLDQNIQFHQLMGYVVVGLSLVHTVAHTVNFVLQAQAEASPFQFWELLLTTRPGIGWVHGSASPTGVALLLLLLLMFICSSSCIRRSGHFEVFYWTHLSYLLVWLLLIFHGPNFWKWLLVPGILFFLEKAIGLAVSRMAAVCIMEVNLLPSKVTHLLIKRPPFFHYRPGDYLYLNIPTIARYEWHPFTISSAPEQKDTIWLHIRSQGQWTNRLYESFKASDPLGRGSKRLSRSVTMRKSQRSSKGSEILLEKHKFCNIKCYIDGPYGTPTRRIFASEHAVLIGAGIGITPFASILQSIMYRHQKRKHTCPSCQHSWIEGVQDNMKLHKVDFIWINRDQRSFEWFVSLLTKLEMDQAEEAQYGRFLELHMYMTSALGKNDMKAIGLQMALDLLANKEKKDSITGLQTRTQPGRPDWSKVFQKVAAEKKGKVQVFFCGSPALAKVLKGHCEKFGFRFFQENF
Sequence of NADPH oxidase 4 (Homo sapiens) (Q9NPH5 whole entry, looked up): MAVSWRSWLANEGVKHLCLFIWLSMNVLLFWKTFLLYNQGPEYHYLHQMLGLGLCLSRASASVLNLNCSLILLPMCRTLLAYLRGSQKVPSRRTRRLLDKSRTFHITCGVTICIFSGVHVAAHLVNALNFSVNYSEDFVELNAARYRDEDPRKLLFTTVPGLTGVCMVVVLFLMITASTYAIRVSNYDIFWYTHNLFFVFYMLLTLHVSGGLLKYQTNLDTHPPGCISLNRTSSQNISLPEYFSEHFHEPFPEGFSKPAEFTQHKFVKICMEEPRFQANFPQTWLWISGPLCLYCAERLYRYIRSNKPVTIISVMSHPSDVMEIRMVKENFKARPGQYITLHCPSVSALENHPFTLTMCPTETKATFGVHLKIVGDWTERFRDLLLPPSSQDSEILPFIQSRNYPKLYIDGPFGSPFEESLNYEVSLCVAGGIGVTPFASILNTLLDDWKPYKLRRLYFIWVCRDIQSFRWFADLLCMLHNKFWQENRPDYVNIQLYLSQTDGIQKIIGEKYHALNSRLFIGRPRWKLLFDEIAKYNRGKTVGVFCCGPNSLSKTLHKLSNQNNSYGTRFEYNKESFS

Regarding `COc1cc2c(cc1O)C(C)N(Cc1ccc([N+](=O)[O-])o1)CC2` (stereo not given), the composite z-score in assay [1] worked out at 0.322; in assay [6], 0.97; in assay [7], 0.303; in assay [8], 0.682; in [9], 0.897; in assay [10], 0.0196. Moreover, the composite z-score in assay [12] came out at 0.245. For the same compound, the z-score in [2] is 0.143 (inactive); in assay [3] it was -0.158 (inactive); in assay [4], -0.258 (inactive); in assay [5], 1.6 (inactive); in assay [11], -0.984 (inactive); in assay [13], 18.3 (active). The z-score in assay [14] was 2.09 (inactive); in assay [15], 0.831 (inactive); in assay [16] it was 0.424 (inactive); in assay [17] it was -0.31; in [18], -4.17 (inactive); in assay [19] it was -2.17 (inactive). The z-score in assay [20] is -3.28.

As to `CC(C)[Si](C#CCCCC#N)(O[C@H](c1ccccc1)c1cn([C@H](CO)Cc2ccccc2)nn1)C(C)C`, the composite z-score in assay [1] was -0.187; in assay [6] it was 1.18; in [7], -0.108; in [8], 0.531; in [9] it was 0.477; in assay [10], 0.774. Further, the composite z-score in assay [12] is -0.187. Also, the z-score is -0.248 (inactive) in assay [2]; -0.747 (inactive) in assay [3]; -0.463 (inactive) in [4]; 1.01 (inactive) in assay [5]; 1.72 (inactive) in assay [11]; 1.31 (inactive) in assay [13]. The z-score is 0.4 (inactive) in [14]; -0.138 (inactive) in assay [15]; 0.0616 (inactive) in [16]; -0.013 in assay [17]; -0.777 (inactive) in [18]; 0.789 (inactive) in assay [19]. Further, in assay [20], the z-score worked out at 0.317.

For the compound `C=CCNC(=O)[C@H]1[C@@H]2C(=O)O[C@@H](c3ccccc3)[C@@H](c3ccccc3)N2[C@@H](c2ccc(O)cc2)[C@]12C(=O)Nc1ccc(C#CC3(O)CCCCCC3)cc12`, the composite z-score in [1] was -0.0118; in assay [6], 0.163; in assay [7] it was 0.0899; in assay [8] it was 0.935; in [9], 1.89; in assay [10], 1.13. Moreover, the composite z-score in assay [12] was determined as 0.898. Besides, the z-score in [2] was -1.11 (inactive); in assay [3], -1.06 (inactive); in assay [4] it was -0.0246 (inactive); in assay [5], -0.301 (inactive); in [11] it was -1.14 (inactive); in [13], 1.79 (inactive). In addition, the z-score in assay [14] was 0.749 (inactive); in assay [15] it was 0.514 (inactive); in assay [16], 0.319 (inactive); in assay [17] it was 0.356; in [18], 1.71 (inactive); in assay [19] it was 0.772 (inactive). In addition, the z-score in [20] is 1.06.

Turning to `COCCOC(=O)N1C(=O)[C@@]2(c3cc(C#CC4=CCCCC4)ccc31)[C@H](c1ccccc1OCCO)N1[C@H](c3ccccc3)[C@H](c3ccccc3)OC(=O)[C@H]1[C@@H]2C(=O)N1CCCCCCC1`, the composite z-score in assay [1] was 0.582; in assay [6], 0.342; in [7], -0.584; in assay [8], 0.931; in assay [9] it was 0.156; in assay [10], 0.755. In [12], this compound gave a composite z-score of -0.999. The z-score is -4.01 (inactive) in assay [2]; 0.727 (inactive) in assay [3]; -0.402 (inactive) in assay [4]; 0.207 (inactive) in assay [5]; -1.05 (inactive) in assay [11]; -0.606 (inactive) in assay [13]. The z-score is 1.1 (inactive) in assay [14]; -0.56 (inactive) in assay [15]; 0.442 (inactive) in [16]; -0.56 in assay [17]; 0.962 (inactive) in assay [18]; -1.22 (inactive) in [19]. Besides, the z-score in [20] worked out at 0.545.

`O=C1O[C@H](c2ccccc2)[C@H](c2ccccc2)N2[C@H]1[C@@H](C(=O)N1CCN(c3ncccn3)CC1)[C@]1(C(=O)Nc3ccc(C#CC4(O)CCCCCC4)cc31)[C@H]2c1ccc(OCCO)cc1`: the composite z-score in assay [1] was determined as 1.4; in [6] it was 2.76; in [7] it was 1.05; in assay [8], 0.801; in assay [9] it was 1.74; in assay [10], 2.02. This compound also displayed a composite z-score in assay [12] of 1.66. Moreover, the z-score in assay [2] is -0.69 (inactive); in assay [3], -1.09 (inactive); in [4], -0.698 (inactive); in assay [5], -0.509 (inactive); in [11] it was -0.735 (inactive); in [13] it was 8.14 (active). Moreover, the z-score in assay [14] is 2.41 (inactive); in assay [15] it was 1.76 (inactive); in [16], 1.33 (inactive); in assay [17], -0.274; in [18], 1.28 (inactive); in assay [19], 1.11 (inactive). The same compound registered a z-score in assay [20] of 1.35.

For the compound `COC(=O)[C@@]1(Cc2ccc(OC)cc2)[C@H]2c3cc(C(=O)N(C)C)n(C[C@H](O)CO)c3C[C@H]2CN1C(=O)c1ccccc1`, the composite z-score in assay [1] is 0.533; in assay [6] it was 1.41; in [7], 0.116; in [8], 0.219; in [9], 1.16; in [10] it was -0.753. Also, the composite z-score in [12] came to 0.523. In addition, the z-score is -2.58 (inactive) in [2]; -0.0273 (inactive) in assay [3]; 0.39 (inactive) in assay [4]; 1.33 (inactive) in assay [5]; -1.99 (inactive) in assay [11]; 5.61 (inactive) in assay [13]. Also, the z-score in assay [14] is 0.936 (inactive); in [15], 1.98 (inactive); in assay [16], 1.23 (inactive); in [17], -0.364; in assay [18], 0.452 (inactive); in assay [19], -0.281 (inactive). The compound further gave a z-score in [20] of -0.527.

In the case of `COc1ccc([Si](C)(C)[C@@H]2[C@@H](CC(=O)N(CCO)Cc3ccccc3)O[C@]3(C(=O)N(Cc4cccc(N5C(=O)c6cccc7cccc5c67)c4)c4ccccc43)[C@H]2C)cc1`, the composite z-score in [1] was -0.164; in assay [6] it was -0.24; in assay [7], -0.0762; in assay [8], -0.0207; in [9] it was 0.502; in [10], 0.982. Besides, in assay [12], the composite z-score is 0.287. In addition, the z-score in [2] was -5.84 (inactive); in assay [3] it was -1.02 (inactive); in [4], -0.999 (inactive); in assay [5], -0.823 (inactive); in assay [11] it was 2.02 (inactive); in assay [13], 4.59 (inactive). Besides, the z-score in assay [14] is 0.343 (inactive); in assay [15], -0.667 (inactive); in assay [16] it was -0.526 (inactive); in assay [17], 1.92; in assay [18] it was 1.09 (inactive); in assay [19], 1.09 (inactive). Moreover, the z-score in [20] worked out at 3.

For the compound `COC(=O)[C@H](Cc1ccccc1)N1CC(/C=C/C2CC2)=C[C@H]1[C@H](O)Cc1ccccc1`, the composite z-score in [1] was -0.0412; in assay [6] it was 0.626; in assay [7] it was -0.0523; in assay [8], 0.211; in assay [9], 0.188; in assay [10], 0.593. The composite z-score in assay [12] was -0.012. For the same compound, the z-score in assay [2] was -2.83 (inactive); in assay [3] it was 0.954 (inactive); in assay [4] it was 2.1 (inactive); in assay [5], 18.9 (active); in assay [11], -0.555 (inactive); in assay [13] it was 1.74 (inactive). Further, the z-score in assay [14] is 0.714 (inactive); in assay [15] it was -0.377 (inactive); in assay [16] it was 0.5 (inactive); in [17], 0.184; in [18], -4.7 (inactive); in [19] it was -0.819 (inactive). In assay [20], this compound yielded a z-score of -0.607.
